Pf growth 48h = inhibits P. falciparum growth in the first generation, 48 h; P. falciparum luciferase growth in erythrocytes, 48 h; Potency, µM (titrated, usually from 28.7 µM), without a hit: at the highest dose activity change, negative = inhibition, most hits filed as inhibitors; 310,000 compounds, 5.9% hits; AID 504832; note: potency is the fitted concentration of half-maximal effect
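Cell-based growth assay: transgenic P. falciparum expressing firefly luciferase, cultured in red cells within RPMI 1640 containing 0.5% w/v Albumax, 24 mM bicarbonate and gentamycin. A drop in luciferase activity indicates inhibition.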
LASV entry inh = inhibitors of Lassa virus binding or cell entry | Potency, µM (highest dose often 37.9 µM), for the others: top-dose activity change, negative = inhibition, usual class: inhibitors | Lassa virus pseudotype entry inhibition, cell reporter | 300,000 compounds, 1.2% hits; calls by dose curve; tested in HEK293 cells; note: potency is the fitted concentration of half-maximal effect; nearly all actives have a fitted effect of over 50% in size
Marburg entry inh = Marburg virus entry inhibition; Marburg virus pseudotyped entry inhibition, cell reporter; Potency, µM (highest dose often 37.8 µM), inactives show top-dose activity change, negative = inhibition, usual class: inhibitors; 300,000 compounds, 1.8% hits; AID 540276; calls by dose curve; tested in HEK293 cells; note: potency is the fitted concentration of half-maximal effect
Pf growth 96h = inhibits malaria parasite growth, 96 h; Potency, µM (series often up to 28.7 µM), inactives show at the top dose activity change, negative = inhibition, hits mostly inhibitors; 320,000 compounds, 6.9% hits; P. falciparum luciferase reporter growth, 96 h; note: potency is the fitted concentration of half-maximal effect
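Luminescence readout: decreased luciferase signal marks inhibited growth of reporter-expressing P. falciparum in infected red cells (2% hematocrit, 0.05% parasitemia final), exposed to compound two generations (96 h, 37 C, 5% CO2).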
HCMV antiviral = human cytomegalovirus inhibition | HFF cells, HCMV-luciferase reporter, 72 h; active compounds read low | activity change, negative = inhibition, % at 57.5 µM | 410,000 compounds, 4.5% hits | AID 1259415; in the data active = activity change below about -60%; inconclusive = no clear call, values can overlap the other calls; inactive = above about -39%
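Human foreskin fibroblasts infected with luciferase-reporter HCMV at MOI 1 PFU/cell, compounds at two doses. Luciferase measured 72 h post infection; normalized to buffer-only basal and Salinomycin (10uM) controls.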
HCV inh = inhibitors of hepatitis C virus infection; 340,000 compounds, 3.4% hits; Huh7.5.1 HCVcc-Cre infection, luciferase reporter, 44 h; AID 651820; Potency, µM (doses to about 41.8 µM), for the others: top-dose activity change, negative = inhibition, usual class: inhibitors; note: potency is the fitted concentration of half-maximal effect
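After 44 h co-culture of compound, cells and HCVcc-Cre (~0.5 moi), substrate is added for 15 min at room temperature and luciferase measured over 15 sec. Cells were seeded at 1,000/well and pre-cultured 4 h.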
Starred values were filed as active, the others as inactive; [ ] = remark or other dose. Only some compounds are listed: those with a hit (about 14% of all), similar ones and a draw of the others. Unless noted, calls come from the whole dose curve; as a rule, active = well fitted inhibition curve with a large enough effect; inconclusive = small, poorly fitted or top-dose-only effect, or another doubt; inactive = no such curve, though single readings can be large or run the other way. % is set by controls: 0 for no effect and ±100 for the full control effect.

For COc1ccc(CNC(=O)C2CCCN(S(=O)(=O)c3c(C)noc3/C=C/N(C)C)C2)cc1 (stereo not drawn) the results were Pf growth 48h -18%, Pf growth 96h -21%, HCMV antiviral -26 and HCV inh 12%.
`Clc1ccc2c(NCc3ccccn3)ccnc2c1` gave Pf growth 48h 0.66µM*, Pf growth 96h 0.47µM*, HCMV antiviral -72* and HCV inh inconclusive.
For COc1ccccc1N1CCN(C(=O)Nc2cccc(Cl)c2)CC1 the results were LASV entry inh 3%, Marburg entry inh 6%, Pf growth 96h -20%, HCMV antiviral 5 and HCV inh 10%.
O=C(CSc1nnc(CNC(=O)c2ccco2)o1)c1ccccc1 was read as LASV entry inh inconclusive, Marburg entry inh 1%, Pf growth 96h 4.1µM*, HCMV antiviral 62 and HCV inh 10%.
For CCN1CCN(S(=O)(=O)c2ccc(C(=O)Nc3sc4c(c3C(N)=O)CCN(CC)C4)cc2)CC1 the results were Pf growth 48h inconclusive, LASV entry inh inconclusive, Marburg entry inh 8.9µM*, Pf growth 96h inconclusive, HCMV antiviral -3 and HCV inh -26%.
For COc1ccc(C(=O)Nn2c(SCC(=O)NCc3ccco3)nc3ccccc3c2=O)cc1 the results were Pf growth 48h 6%, LASV entry inh 1µM*, Marburg entry inh 0.4µM*, Pf growth 96h -12%, HCMV antiviral -73* and HCV inh -15%.
`COc1ccc(-n2nc3c(N4CCC(C(=O)NCc5cccc(C)c5)CC4)nnc(C)c3c2C)cc1` gave Pf growth 48h inconclusive, Pf growth 96h inconclusive, HCMV antiviral -100* and HCV inh inconclusive.
For C[C@H](CO)N1C[C@H](C)[C@@H](CN(C)S(C)(=O)=O)OCc2cn(nn2)CCCC1=O the results were HCMV antiviral -2.
`Cc1cc(C)c(C#N)c(SCCS(=O)(=O)c2ccc(C(C)(C)C)cc2)n1` gave Pf growth 48h 7.4µM*, LASV entry inh -13%, Marburg entry inh inconclusive, HCMV antiviral inconclusive and HCV inh inconclusive.
`CCc1c(C(=O)NCCc2cccc(C)c2)[nH]c(C)c1C(C)=O` gave Pf growth 48h -27%, LASV entry inh 3.5µM*, Marburg entry inh inconclusive, Pf growth 96h inconclusive, HCMV antiviral -17 and HCV inh -21%.
Screening C#CCN(C[C@@H]1[C@@H](OC(=O)NCc2ccccc2)[C@@H](OC(=O)NCc2ccccc2)Cn2c(=O)n(CCCCCC)c(=O)n21)S(=O)(=O)c1ccc(C)cc1 returned HCMV antiviral 4.
`CSCc1ccc(C(=O)N2CCC(N3CCC(C(=O)NC(C)C)CC3)CC2)o1` gave Pf growth 48h 33%, LASV entry inh 4%, Marburg entry inh -17%, Pf growth 96h 0%, HCMV antiviral -64* and HCV inh -9%.
For Clc1ccc(SCCCCN2CCNCC2)cc1 the results were Pf growth 48h inconclusive, LASV entry inh inconclusive, Marburg entry inh inconclusive, Pf growth 96h 12µM*, HCMV antiviral -29 and HCV inh inconclusive.
For O=C(CSc1nnc(CNC(=O)c2ccco2)o1)Nc1ccccc1 the results were Pf growth 48h 13%, LASV entry inh 2%, Marburg entry inh -3%, Pf growth 96h 26%, HCMV antiviral -13 and HCV inh 12%.
For CCc1cc(-c2n[nH]c(C)c2-c2nc3ccccc3n2C)c(O)cc1O the results were Pf growth 48h inconclusive, LASV entry inh inconclusive, Marburg entry inh inconclusive, Pf growth 96h 13µM*, HCMV antiviral -71* and HCV inh inconclusive.
`Cn1nc(-c2ccccc2F)c2cc(C(=O)NCc3ccccc3Cl)sc21` gave LASV entry inh inconclusive, Marburg entry inh 21%[46.1 µM] and HCMV antiviral -15.
For CCN1CCN(Cc2ccc(C)cc2C)CC1 the results were Pf growth 48h 16%, LASV entry inh -28%, Marburg entry inh -12%, Pf growth 96h inconclusive, HCMV antiviral 8 and HCV inh -3%.
COc1cccc(-n2c(SCC(=O)Nc3ccc4c(c3)CCC4)nc3ccccc3c2=O)c1 was read as Pf growth 48h inconclusive, LASV entry inh inconclusive, Marburg entry inh inconclusive, Pf growth 96h inconclusive, HCMV antiviral -70* and HCV inh inconclusive.
Screening CCN(CC)Cc1cc(NC2=NS(=O)(=O)c3ccccc32)ccc1OC(=O)c1ccccc1 returned Pf growth 48h inconclusive, LASV entry inh -2%, Marburg entry inh -2%, Pf growth 96h 9.3µM*, HCMV antiviral -15 and HCV inh 0%.
`COc1ccc(NC(=O)CSc2oc(-c3ccco3)nc2S(=O)(=O)c2ccc(Br)cc2)c(OC)c1` gave LASV entry inh 6%[46.1 µM], Marburg entry inh 1%[46.1 µM] and HCMV antiviral 2.
`O=C(CCCN1C(=O)/C(=C\c2ccccc2)SC1=S)Nc1ccc(O)cc1C(=O)O` gave Pf growth 48h 21%, Pf growth 96h -23%, HCMV antiviral inconclusive and HCV inh inconclusive.
For COc1cccc(CNS(=O)(=O)c2cnc(N)nc2)c1 the results were LASV entry inh 3%[46.1 µM] and HCMV antiviral -3.
Screening COC(=O)[C@@H]1[C@@H](CO)[C@@H]2Cn3c(cccc3=O)[C@H]1N2C(=O)Nc1cc(F)ccc1F returned HCMV antiviral 4.
For CC(C)NC(=O)C1(C)CCN1C/C=C/c1ccccc1 (stereo not drawn) the results were HCMV antiviral 47.
`CN1CCN(S(=O)(=O)c2cccc(C(=O)N3CCN(c4ccccc4F)CC3)c2)CC1` gave Pf growth 48h -25%, Pf growth 96h -24%, HCMV antiviral -7 and HCV inh 24%.
For COc1cccc(CNc2cccc(C(F)(F)F)c2)c1O the results were Pf growth 48h -4%, LASV entry inh inconclusive, Marburg entry inh inconclusive, Pf growth 96h inconclusive, HCMV antiviral -34 and HCV inh -8%.
CCN1C(=NCCOC)N[C@@H](c2cccc(C(F)(F)F)c2)C(C(=O)OC)=C1C was read as Pf growth 48h -24%, Pf growth 96h 2.1µM*, HCMV antiviral -33 and HCV inh inconclusive.
`Cc1cccc(NC(=O)C2CCN(S(=O)(=O)c3c(C)nn(C)c3C)CC2)n1` gave Pf growth 48h 9%, Marburg entry inh -2%, Pf growth 96h inconclusive, HCMV antiviral inconclusive and HCV inh 25µM*.

Assay outcomes deposited in PubChem BioAssay by National Center for Advancing Translational Sciences (NCATS).
